Holding throughout (test): DAPPL (digital affinity profiling via proximity ligation, sequencing); 10 mM Tris-HCl pH 7.5, 50 mM NaCl, 1 mM DTT, 4% glycerol, room temperature, 30 min; GST-TFs on glutathione beads, 16-mer random dsDNA library, 0.1% formaldehyde crosslink after washing; high values mean tight binding
Common to all, as to conditions: protein: recombinant; tags: N-terminal GST; dsDNA, one strand shown

The target in one test is T1, FLI1 (Homo sapiens, UniProt Q01543 1-452).
T1 sequence: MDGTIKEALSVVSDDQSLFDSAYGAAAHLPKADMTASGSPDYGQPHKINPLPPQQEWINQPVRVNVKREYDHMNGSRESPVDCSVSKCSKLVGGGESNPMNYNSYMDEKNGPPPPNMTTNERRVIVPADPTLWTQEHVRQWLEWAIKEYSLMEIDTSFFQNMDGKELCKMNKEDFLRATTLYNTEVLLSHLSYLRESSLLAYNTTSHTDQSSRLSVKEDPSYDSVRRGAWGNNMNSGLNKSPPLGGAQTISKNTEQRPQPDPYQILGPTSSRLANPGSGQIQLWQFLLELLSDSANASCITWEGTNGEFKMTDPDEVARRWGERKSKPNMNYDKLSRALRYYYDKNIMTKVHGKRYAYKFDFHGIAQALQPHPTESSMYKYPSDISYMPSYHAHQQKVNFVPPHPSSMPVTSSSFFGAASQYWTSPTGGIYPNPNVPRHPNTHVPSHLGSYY
Summed up:
(§1)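 Beads coated with glutathione captured GST-fused human transcription factors that had been expressed in yeast, and the factors were then given DNA barcodes and pooled with a tag-only sample. The pools were incubated with 200 nmole of a random double-stranded 16-mer DNA library in Tris/NaCl/DTT/glycerol buffer for 30 min at room temperature, washed, crosslinked with 0.1% formaldehyde and proximity-ligated with BsaI/T4 ligase at 37 °C for 1 h. PCR amplification and Illumina NextSeq500 sequencing came last. Binding signal is each hexamer's read frequency for a factor divided by its frequency for the tag-only sample.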

In a further test the target is T2, ELK1 (Homo sapiens, UniProt P19419 1-428).
T2 sequence: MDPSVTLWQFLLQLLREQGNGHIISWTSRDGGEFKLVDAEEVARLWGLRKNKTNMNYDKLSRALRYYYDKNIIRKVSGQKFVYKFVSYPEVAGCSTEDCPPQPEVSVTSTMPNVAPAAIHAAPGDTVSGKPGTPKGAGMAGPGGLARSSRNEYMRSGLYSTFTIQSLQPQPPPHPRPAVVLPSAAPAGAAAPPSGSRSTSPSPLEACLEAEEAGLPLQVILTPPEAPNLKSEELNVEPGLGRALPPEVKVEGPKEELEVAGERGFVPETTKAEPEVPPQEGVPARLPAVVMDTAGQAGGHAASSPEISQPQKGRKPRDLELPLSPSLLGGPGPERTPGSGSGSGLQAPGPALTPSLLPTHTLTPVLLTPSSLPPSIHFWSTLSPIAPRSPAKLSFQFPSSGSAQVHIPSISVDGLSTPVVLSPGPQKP
Summed up: as §1

In another test the target is T3, GABPA (Homo sapiens, UniProt Q06546 1-454).
T3 sequence: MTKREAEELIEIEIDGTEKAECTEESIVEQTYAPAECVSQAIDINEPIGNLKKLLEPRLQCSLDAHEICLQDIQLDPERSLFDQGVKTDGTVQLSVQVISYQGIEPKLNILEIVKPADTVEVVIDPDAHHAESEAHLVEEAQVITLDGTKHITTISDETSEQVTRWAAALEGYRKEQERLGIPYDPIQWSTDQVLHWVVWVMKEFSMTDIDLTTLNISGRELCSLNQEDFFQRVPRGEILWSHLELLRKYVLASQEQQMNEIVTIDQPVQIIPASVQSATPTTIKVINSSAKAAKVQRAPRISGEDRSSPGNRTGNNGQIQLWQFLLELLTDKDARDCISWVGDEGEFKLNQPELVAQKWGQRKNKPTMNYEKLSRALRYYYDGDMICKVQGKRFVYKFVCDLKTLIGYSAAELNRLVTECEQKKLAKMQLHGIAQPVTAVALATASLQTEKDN
In a few lines:
as §1

The next test concerns the target ELF1 (Homo sapiens, UniProt P32519 1-619). In a few lines: as §1
The target of a further test is T4, EHF (Homo sapiens, UniProt Q9NZC4 1-300).
T4 sequence: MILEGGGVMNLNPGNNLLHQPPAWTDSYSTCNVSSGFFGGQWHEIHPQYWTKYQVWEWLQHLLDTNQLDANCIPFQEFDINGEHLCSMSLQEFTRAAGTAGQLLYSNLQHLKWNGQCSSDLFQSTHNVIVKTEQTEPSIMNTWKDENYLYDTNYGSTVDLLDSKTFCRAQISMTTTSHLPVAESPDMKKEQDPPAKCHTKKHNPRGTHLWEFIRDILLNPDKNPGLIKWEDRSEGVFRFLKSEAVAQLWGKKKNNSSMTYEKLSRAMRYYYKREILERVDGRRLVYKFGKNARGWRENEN
Summed up: as §1

Another test concerns the target SPI1 (Homo sapiens, UniProt P17947 1-270). Summed up: as §1
The target of another test is SPIB (Homo sapiens, UniProt Q01892 1-262). Summed up:
as §1

The target of another test is T5, ELK3 (Homo sapiens, UniProt P41970 1-407).
T5 sequence: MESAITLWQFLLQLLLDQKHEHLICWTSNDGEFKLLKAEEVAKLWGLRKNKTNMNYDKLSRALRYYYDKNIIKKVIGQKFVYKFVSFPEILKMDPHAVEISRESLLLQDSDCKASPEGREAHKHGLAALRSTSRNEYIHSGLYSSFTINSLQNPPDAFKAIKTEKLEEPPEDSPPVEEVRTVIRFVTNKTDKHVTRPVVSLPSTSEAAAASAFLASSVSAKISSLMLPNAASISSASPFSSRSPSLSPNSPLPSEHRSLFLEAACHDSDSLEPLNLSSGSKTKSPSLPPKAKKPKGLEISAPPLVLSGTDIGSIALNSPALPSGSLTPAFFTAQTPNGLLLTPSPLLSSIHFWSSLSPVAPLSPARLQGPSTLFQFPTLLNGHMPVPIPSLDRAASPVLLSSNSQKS
In a few lines:
as §1

The target of a further test is T6, FEV (Homo sapiens, UniProt Q99581 1-238).
T6 sequence: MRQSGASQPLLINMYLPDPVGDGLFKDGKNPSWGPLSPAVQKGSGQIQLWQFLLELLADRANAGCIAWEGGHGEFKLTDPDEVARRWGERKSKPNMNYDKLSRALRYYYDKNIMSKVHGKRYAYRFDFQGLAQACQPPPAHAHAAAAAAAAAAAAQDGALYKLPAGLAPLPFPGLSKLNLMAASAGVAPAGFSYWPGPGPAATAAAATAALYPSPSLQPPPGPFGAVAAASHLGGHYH
In a few lines: as §1

The target of a further test is ETV5 (Homo sapiens, UniProt P41161 1-510). Summed up: as §1
ETV5, sequence (P41161 whole entry): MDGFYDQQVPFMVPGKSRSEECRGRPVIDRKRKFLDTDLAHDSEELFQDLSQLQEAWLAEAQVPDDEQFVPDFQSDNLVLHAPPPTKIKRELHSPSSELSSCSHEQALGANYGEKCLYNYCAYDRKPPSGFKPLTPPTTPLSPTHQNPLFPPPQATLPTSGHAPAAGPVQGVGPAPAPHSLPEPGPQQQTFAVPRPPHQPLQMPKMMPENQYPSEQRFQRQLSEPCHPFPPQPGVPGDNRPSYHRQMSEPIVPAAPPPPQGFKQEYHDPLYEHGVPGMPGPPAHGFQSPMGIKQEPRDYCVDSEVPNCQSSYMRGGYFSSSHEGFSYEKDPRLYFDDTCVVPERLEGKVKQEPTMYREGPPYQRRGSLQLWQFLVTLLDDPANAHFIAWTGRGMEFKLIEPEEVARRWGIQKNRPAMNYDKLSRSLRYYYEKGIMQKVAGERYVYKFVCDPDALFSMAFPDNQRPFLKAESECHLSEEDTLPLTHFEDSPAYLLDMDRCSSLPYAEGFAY
The target of another test is T7, SPIC (Homo sapiens, UniProt Q8N5J4 1-248).
T7 sequence: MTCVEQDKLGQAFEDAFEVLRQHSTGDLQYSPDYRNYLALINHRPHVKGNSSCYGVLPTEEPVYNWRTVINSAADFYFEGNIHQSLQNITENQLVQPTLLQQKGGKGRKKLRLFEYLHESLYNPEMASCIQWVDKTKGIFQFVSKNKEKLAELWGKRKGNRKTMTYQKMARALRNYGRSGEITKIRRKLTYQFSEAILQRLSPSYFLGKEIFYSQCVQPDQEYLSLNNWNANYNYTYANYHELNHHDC
In a few lines:
as §1

For another test, the target named is ELF4 (Homo sapiens, UniProt Q99607 1-663). Summed up:
as §1

The target of another test is T8, ELK4 (Homo sapiens, UniProt P28324-2 1-405).
T8 sequence: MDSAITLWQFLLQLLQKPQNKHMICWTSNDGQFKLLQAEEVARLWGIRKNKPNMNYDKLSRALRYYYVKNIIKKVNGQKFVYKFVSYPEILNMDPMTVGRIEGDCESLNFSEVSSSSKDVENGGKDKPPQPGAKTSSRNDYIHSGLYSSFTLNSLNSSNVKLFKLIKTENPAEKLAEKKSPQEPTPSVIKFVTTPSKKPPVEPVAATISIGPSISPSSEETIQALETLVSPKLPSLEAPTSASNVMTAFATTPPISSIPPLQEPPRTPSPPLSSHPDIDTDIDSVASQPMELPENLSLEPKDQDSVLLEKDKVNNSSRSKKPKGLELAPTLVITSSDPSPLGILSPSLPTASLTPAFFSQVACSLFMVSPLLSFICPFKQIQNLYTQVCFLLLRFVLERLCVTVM
In a few lines: as §1

The target of the next test is T9, ETV2 (Homo sapiens, UniProt O00321 1-342).
T9 sequence: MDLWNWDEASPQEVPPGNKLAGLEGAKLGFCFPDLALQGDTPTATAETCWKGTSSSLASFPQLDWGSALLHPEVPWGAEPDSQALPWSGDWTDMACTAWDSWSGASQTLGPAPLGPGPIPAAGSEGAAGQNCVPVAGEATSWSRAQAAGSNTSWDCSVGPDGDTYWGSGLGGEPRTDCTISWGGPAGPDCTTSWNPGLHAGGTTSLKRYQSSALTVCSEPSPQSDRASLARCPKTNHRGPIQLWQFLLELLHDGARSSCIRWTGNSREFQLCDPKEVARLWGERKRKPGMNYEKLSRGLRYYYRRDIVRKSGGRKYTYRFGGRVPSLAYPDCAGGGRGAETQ
Summed up: as §1

A further test deals with T10, ELF3 (Homo sapiens, UniProt P78545 1-371).
T10 sequence: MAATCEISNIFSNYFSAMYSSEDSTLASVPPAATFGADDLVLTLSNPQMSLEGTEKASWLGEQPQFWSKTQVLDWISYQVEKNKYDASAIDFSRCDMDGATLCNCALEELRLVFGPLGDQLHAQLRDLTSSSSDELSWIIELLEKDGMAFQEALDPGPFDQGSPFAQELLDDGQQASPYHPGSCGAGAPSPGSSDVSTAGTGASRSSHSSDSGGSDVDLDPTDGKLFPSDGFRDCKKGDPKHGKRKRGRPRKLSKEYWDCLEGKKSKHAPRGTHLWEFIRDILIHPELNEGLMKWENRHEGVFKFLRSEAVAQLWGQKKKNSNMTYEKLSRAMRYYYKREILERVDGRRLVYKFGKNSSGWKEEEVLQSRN
Summed up: as §1

ELF1, sequence (P32519 whole entry): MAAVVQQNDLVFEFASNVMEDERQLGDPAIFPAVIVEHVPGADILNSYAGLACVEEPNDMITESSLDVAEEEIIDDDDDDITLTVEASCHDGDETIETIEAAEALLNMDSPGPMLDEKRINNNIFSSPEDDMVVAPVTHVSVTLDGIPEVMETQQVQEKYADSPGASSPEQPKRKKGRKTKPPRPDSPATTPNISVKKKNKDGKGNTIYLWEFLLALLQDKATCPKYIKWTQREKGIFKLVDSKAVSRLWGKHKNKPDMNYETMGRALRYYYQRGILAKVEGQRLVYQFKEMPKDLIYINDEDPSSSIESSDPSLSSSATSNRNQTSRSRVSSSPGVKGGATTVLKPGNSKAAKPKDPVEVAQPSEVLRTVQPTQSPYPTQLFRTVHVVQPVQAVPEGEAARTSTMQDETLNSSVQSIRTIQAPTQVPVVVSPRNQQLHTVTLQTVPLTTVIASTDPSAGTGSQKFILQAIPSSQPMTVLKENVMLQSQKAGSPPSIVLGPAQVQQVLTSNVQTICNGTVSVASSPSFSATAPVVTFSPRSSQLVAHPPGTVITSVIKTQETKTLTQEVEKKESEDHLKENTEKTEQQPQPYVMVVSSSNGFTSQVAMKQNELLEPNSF
SPIB, sequence (Q01892 whole entry): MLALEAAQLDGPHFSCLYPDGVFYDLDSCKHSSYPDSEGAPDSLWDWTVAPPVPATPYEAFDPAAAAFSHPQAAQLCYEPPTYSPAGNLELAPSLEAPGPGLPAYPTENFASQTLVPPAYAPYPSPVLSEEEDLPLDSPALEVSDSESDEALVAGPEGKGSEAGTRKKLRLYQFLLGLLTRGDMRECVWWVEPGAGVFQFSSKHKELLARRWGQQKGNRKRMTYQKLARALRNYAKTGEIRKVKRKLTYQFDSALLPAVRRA
ELF4, sequence (Q99607 whole entry): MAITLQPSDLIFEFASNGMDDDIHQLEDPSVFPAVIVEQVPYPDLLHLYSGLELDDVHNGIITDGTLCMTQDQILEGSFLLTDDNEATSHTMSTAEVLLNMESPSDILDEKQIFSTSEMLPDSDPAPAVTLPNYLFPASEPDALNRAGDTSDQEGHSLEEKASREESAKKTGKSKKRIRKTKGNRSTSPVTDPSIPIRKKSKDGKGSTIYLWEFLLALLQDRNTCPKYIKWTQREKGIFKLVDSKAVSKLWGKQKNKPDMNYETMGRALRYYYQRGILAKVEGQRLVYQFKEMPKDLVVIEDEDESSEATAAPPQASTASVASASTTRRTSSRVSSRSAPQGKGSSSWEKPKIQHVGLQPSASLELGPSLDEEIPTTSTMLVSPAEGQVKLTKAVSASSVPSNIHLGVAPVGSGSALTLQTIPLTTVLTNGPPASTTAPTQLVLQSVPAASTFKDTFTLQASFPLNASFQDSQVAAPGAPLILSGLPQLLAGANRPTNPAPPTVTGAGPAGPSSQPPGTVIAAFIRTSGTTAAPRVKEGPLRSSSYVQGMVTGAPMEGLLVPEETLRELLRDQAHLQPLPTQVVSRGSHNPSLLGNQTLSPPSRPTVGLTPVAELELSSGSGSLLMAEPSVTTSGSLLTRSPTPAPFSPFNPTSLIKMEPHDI

For CTGCAG, the binding signal with FLI1 is 1.13 fold enrichment (6-mer frequency, TF over GST control); in the test with ELK1, 1.1 fold enrichment (6-mer frequency, TF over GST control); with GABPA it was 1.16 fold enrichment (6-mer frequency, TF over GST control); with ELF1 it was 1.08 fold enrichment (6-mer frequency, TF over GST control); with EHF, 1.18 fold enrichment (6-mer frequency, TF over GST control); with SPI1 it was 1.14 fold enrichment (6-mer frequency, TF over GST control). The binding signal in the test with SPIB was 1.08 fold enrichment (6-mer frequency, TF over GST control); with ELK3, 1.05 fold enrichment (6-mer frequency, TF over GST control); in the test with FEV it was 1.1 fold enrichment (6-mer frequency, TF over GST control); in the test with ETV5, 1.11 fold enrichment (6-mer frequency, TF over GST control); with SPIC, 1.37 fold enrichment (6-mer frequency, TF over GST control); in the test with ELF4 it was 1.17 fold enrichment (6-mer frequency, TF over GST control). For the same sequence, the binding signal was 1.26 fold enrichment (6-mer frequency, TF over GST control) with ELK4; 1.3 fold enrichment (6-mer frequency, TF over GST control) with ETV2; 1.02 fold enrichment (6-mer frequency, TF over GST control) in the test with ELF3.

These data come from article PMC7862700, “An all-to-all approach to the identification of sequence-specific readers for epigenetic DNA modifications on cytosine”.
